Screening data: PubChem, National Center for Advancing Translational Sciences (NCATS)
L3MBTL1 inh: blocks human L3MBTL1. AID 485360. actives 0.66% (n = 230,000). Potency, µM (doses to about 57.1 µM), hits mostly inhibitors. Q9Y468. AlphaScreen L3MBTL1–H3K9me1 peptide binding; also: nearly all actives have a fitted effect of over 60% in size
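L3MBTL1 50 nM + b-AHA-H3(1-15)K9me1 75 nM, 30 min RT; compound added, 30 min RT; streptavidin donor/Ni-chelate acceptor beads 10 ug/mL each final, 30 min RT dark; AlphaScreen read.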
APE1 inh: APE1 (human) endonuclease inhibition. recombinant APE1, TAMRA/BHQ-2 abasic DNA cleavage fluorescence. Potency, µM (series often up to 65.8 µM), usual class: inhibitors. actives 0.35% (n = 350,000); also: nearly all actives have a fitted effect of over 55% in size
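0.75 nM APE1 + cpd, 15 min RT; start w/ 50 nM TAMRA/BHQ-2 THF-abasic dsDNA; kinetic fluor 525/598 nm ×3 reads @60 s; Δ(read3−read1); normalized to DMSO and NSC13755 control wells.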
POLI inh: inhibitors of human DNA polymerase iota; Q9UNA4; Pol iota fluorescent replication assay, 10 min; Potency, µM (series often up to 115 µM), most hits filed as inhibitors; actives 1% (n = 390,000); AID 588590
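Pol iota at 10 nM preincubated 15 min with compounds at room temperature; reaction started with fluorescent substrate, 50 nM final. Fluorescence read kinetically at 0 and 10 min; buffer-only wells as negative control.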
POLK inh: DNA polymerase kappa (human) inhibition. Q9UBT6. purified Pol kappa, fluorescent DNA synthesis assay, 10 min. Potency, µM (top dose mostly 107 µM), actives largely listed as inhibitors. actives 0.53% (n = 400,000). AID 588579
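10 nM Pol kappa preincubated 15 min at room temperature with compounds, then reaction started with substrate at 50 nM final. Fluorescence read kinetically at 0 and 10 min; buffer-only wells served as negative control.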
POLH inh: inhibitors of human DNA polymerase eta; actives 1.2% (n = 390,000); Potency, µM (doses to about 114 µM), most hits filed as inhibitors; recombinant Pol eta, fluorescent DNA replication assay; Q9Y253
Target sequence (Q9Y253 whole entry, looked up): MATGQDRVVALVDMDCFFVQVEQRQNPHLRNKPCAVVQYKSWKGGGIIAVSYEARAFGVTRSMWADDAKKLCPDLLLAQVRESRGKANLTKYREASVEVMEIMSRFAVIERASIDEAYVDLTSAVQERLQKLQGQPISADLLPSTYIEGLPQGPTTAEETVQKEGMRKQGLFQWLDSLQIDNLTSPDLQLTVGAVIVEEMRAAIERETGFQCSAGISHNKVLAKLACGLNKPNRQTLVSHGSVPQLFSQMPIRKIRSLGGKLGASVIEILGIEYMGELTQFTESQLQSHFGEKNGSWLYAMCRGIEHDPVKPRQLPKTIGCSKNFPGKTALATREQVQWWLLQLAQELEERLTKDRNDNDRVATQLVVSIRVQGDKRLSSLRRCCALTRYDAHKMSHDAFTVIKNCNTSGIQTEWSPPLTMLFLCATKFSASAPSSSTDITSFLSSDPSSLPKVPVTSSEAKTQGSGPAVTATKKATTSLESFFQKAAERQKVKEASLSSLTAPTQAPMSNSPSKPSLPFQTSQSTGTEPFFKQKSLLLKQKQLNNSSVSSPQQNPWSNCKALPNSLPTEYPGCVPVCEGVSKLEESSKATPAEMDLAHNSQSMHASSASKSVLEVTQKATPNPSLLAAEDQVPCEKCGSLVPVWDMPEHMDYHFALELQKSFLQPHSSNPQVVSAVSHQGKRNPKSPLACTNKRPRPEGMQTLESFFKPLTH
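Pol eta at 10 nM preincubated with compounds 15 min at room temperature; reaction started with fluorescent substrate (50 nM final) and read kinetically at 0 and 10 min.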
POLB inh: blocks human DNA polymerase beta activity; Pol beta primer extension/strand displacement, fluorescence kinetic; Potency, µM (series often up to 114 µM), usual class: inhibitors; actives 1.3% (n = 340,000)
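Values derive from four-parameter Hill fits of normalized kinetic data: reads at 0 and 10 min following addition of 50 nM substrate to 10 nM Pol beta preincubated 15 min with compound.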
Hits are given with their value; . = inactive; ? = inconclusive; / = no result given; ! = not confirmed by another sample; [ ] = dose if it differs, or a comment. Most compounds without a hit are left out; they make up all but 2.5% or so of the library. Calls follow the shape of the dose curve; as a rule, active = well fitted curve in the direction sought with a large enough effect; inconclusive = small, poorly fitted or top-dose-only effect, or another doubt; inactive = no such curve, though single readings can be large; an effect the other way counts as inactive or inconclusive.

SMILES | L3MBTL1 inh | APE1 inh | POLI inh | POLK inh | POLH inh | POLB inh
COC(=O)CCCC1=CC2=CC(=O)C(C)(OC(=O)c3cccs3)C(=O)C2=CN1Cc1ccc2c(c1)OCO2 (configuration not stated) | / | .[12.4 µM] | 32µM | . | ? | 50µM
CCC(=O)c1ccc(OCC(=O)N2CCCC2)c(OC)c1 | ? | ? | . | . | . | 22µM
Clc1ccc(-c2nc3c4ccccc4ccn3c2Cc2ccccc2)cc1 | / | / | / | / | . | /
O=C(NCc1ccc2c(c1)OCO2)c1ccc(C2SCC(=O)N2Cc2ccco2)cc1 (configuration not stated) | ? | ? | ? | . | 79µM | .
COc1cccc(N2CCN(c3ccc4nnc(CCC(=O)Nc5ncccc5C)n4n3)CC2)c1 | / | . | . | . | . | .
COc1ccc(Cn2cc3c(-c4ccc(F)cc4)nnc-3c3cc(OC)c(OC)cc32)cc1 | . | . | . | . | . | 79µM
CCN1C(=O)CC(C(=O)NC)SC1=Nc1cc(Cl)c(O)c(Cl)c1 (configuration not stated) | . | . | 89µM | . | . | .
Cc1ccc(N2NC(=O)/C(=C\c3cc4c(cc3[N+](=O)[O-])OCO4)C2=O)cc1C | . | . | ? | . | ? | 20µM
O=c1cc(-c2ccccc2)nc2cc(-c3ccco3)[nH]n12 | . | . | . | . | . | 50µM
CCOc1ccc(-n2ccnc2SCC(=O)Nc2ccc(OC)cc2OC)cc1 | / | / | . | . | . | .
Cc1ccc(S(=O)(=O)N2Cc3ccccc3CC2C(=O)Nc2ccc3c(c2)OCO3)cc1 (configuration not stated) | / | ? | ? | 50.1µM | 10µM | 22.4µM
CC1CCN(S(=O)(=O)c2ccc3nc(N4CCN(c5ccccc5F)CC4)ccc3c2)CC1 | / | / | . | . | . | .
CC1(C)Cc2c(C#N)c(NCCc3ccccc3)nc(-c3ccco3)c2CO1 | . | . | 79µM | . | 89µM | .
CC1CCN(C2=C(NS(=O)(=O)c3ccc(Cl)cc3)C(=O)c3ccccc3C2=O)CC1 | 16µM | . | . | . | . | .
COC(=O)c1cc(S(=O)(=O)NCCc2ccc(SC)cc2)c[nH]1 | / | . | . | . | . | .
Nc1ncccc1C(=O)OCC(=O)NC1CCCCCC1 | . | . | . | . | 79µM | /
Cc1ccc(NC(=O)CC(C)CC2=NS(=O)(=O)c3ccccc3N2)cc1 (configuration not stated) | . | . | . | . | . | .
O=C(O)c1ccc(NC2=C(Cl)C(=O)c3ccccc3C2=O)cc1 | ? | . | ? | . | ? | .
COc1ccc2nc(SCC(C)=O)c(C#N)cc2c1 | . | . | . | . | . | .
COc1ccc(N2C(=O)CCC(C(=O)O)C2c2ccccc2OC)cc1 (configuration not stated) | / | . | . | . | . | .
Cc1ccc2nccnc2c1 | / | / | . | . | / | /
CCCn1c(NCc2ccco2)nc2c1c(=O)n(C)c(=O)n2C | ? | . | ? | ? | ? | 22µM
CN(C)c1ccc(C(=O)OCC(=O)Nc2ccc(S(N)(=O)=O)cc2)cc1 | . | . | ? | 50µM | ? | ?
C=C1C=C(C(F)F)n2ncc(C(=O)N3CCN(c4ccccn4)CC3)c2N1 | / | / | . | . | / | /
CCCCCCCCCCCCCCCC[n+]1ccc(C)cc1 | / | / | . | . | / | /
SMILES | L3MBTL1 inh | APE1 inh | POLI inh | POLK inh | POLH inh | POLB inh
COc1cccc(NC(=O)Cn2c(=O)n(Cc3ccccc3)c(=O)c3c2c2cc(C)ccc2n3C)c1 | / | / | . | . | . | .
CN1CCN(c2ccc(CNS(=O)(=O)Cc3ccc(Cl)cc3)cc2)CC1 | 4.47µM | . | . | . | . | .
COc1ccccc1CNC(=O)C1CCN(S(=O)(=O)Cc2ccccc2)CC1 | / | / | . | . | . | .
CN(CCO)c1ccc(C=NNc2ccc([N+](=O)[O-])cc2S(=O)(=O)Nc2ccccc2C(=O)O)cc1 | ? | . | ? | . | ? | /
Cc1cnc2ccccc2c1/C=C/c1ccc(N(C)C)cc1 | / | / | . | . | / | /
CN(c1ccc(-c2csc(NC(=O)C3CC(=O)N(Cc4ccco4)C3)n2)cc1)S(C)(=O)=O (configuration not stated) | . | . | 45µM | ? | 50µM | /
O=C1C(N2CCOCC2)=C(n2nnc3ccccc32)C(=O)c2ccccc21 | / | . | ? | . | 44.7µM | .
COc1ccc(-c2ccc3c(=O)cc(-c4ccsc4)oc3c2)cn1 | . | . | 22.4µM | . | ? | /
Cc1ccc2oc(-c3ccc(NC(=O)c4ccncc4)cc3O)nc2c1 | . | . | . | . | . | ?
Cc1cc(C(=O)CSc2ncccn2)c(C)n1Cc1ccco1 | . | . | . | . | . | .
Clc1nc(Cl)nc(-c2cn(-c3ccccc3)c3ccccc23)n1 | . | ? | . | . | . | 20µM
CCCCn1c(C)cc2c(c1=O)C1O[C@](c3ccsc3)(Cc3cc(OC)c(OC)cc31)O2 | / | 3.9µM | / | / | / | .[22.9 µM]
O=C(CC1N=C2c3ccccc3N=C(SCc3ccc(Cl)cc3)N2C1=O)NCc1ccco1 (configuration not stated) | . | . | ? | ? | 79µM | ?
CCOc1ccc(NC(=O)CN(C)C(=O)CCCOc2ccc(Cl)c(C)c2)cc1OCC | / | . | . | . | . | .
COc1cccc2cc(/C(C)=N/Nc3nc(-c4cc(C)ccc4C)cs3)c(=O)oc12 | . | . | . | . | 50µM | 40µM
COc1cc2oc(=O)cc(-c3ccc(-c4ccc(CO)cc4)cc3)c2c(OC)c1OC | . | . | . | ? | . | /
Cc1cc(/C=C2\C=Cc3ccccc32)ccc1N(C)C | / | / | . | . | / | /
CC1CCCC(C)N1C(=O)COC(=O)CNS(=O)(=O)c1ccc2ccccc2c1 (configuration not stated) | / | / | / | / | . | /
CCc1nnc(NC(=O)c2sc3nc4c(cc3c2N)CCCCCC4)s1 | ? | . | 25µM | . | 40µM | 40µM
CC(=O)OCC1=C(C(=O)OC(C)(C)C)N2C(=O)[C@@H](NC(=O)Cc3ccccc3)[C@H]2SC1 | / | / | 32µM | ? | ? | /
Cc1ccccc1S(=O)Cc1ccc(C(=O)NCCN2CCOCC2)o1 (configuration not stated) | / | . | . | . | . | .
O=C(c1ccc2c(=O)n(CC3CCCO3)c(=S)[nH]c2c1)N1CCN(C(=O)c2ccco2)CC1 (configuration not stated) | / | / | . | . | / | /
COc1ccc(-n2nc3c(N4CCC(C(=O)NCCc5ccccc5C)CC4)nnc(C)c3c2C)cc1 | / | . | . | . | . | .
CCOc1ccccc1NC(=O)Cn1c(=O)n(CCCC(=O)NCCOC)c(=O)c2cc(OC)c(OC)cc21 | / | / | 89µM | ? | . | .
Cc1ccc(Cl)cc1N1CCN(C(=O)CSc2ccsc2[N+](=O)[O-])CC1 | ? | ? | ? | . | 22.4µM | 20µM
COc1cccc(N=Nc2c(=O)[nH]n3c(=O)c4c([nH]c23)CCC4)c1 | ? | ? | ? | . | 50µM | ?
CCOc1ccccc1NC(=O)Cn1c(=O)n(CCCCC(=O)NCCCOC)c(=O)c2ccccc21 | / | / | . | . | . | .
O=C(NC1CCCC1)c1ccc2c(=O)n(Cc3ccccc3)c(SCc3ccc([N+](=O)[O-])cc3)nc2c1 | / | / | . | . | . | .
